Hits are enriched below; roughly 22% of the tested compounds scored in any of these assays.
LmPK inhibitor = qHTS Assay for Inhibitors of Leishmania Mexicana Pyruvate Kinase (LmPK) | 290,000 tested, 0.37% active | AID 1721, 2009 | purified LmPK, Kinase-Glo ATP luminescence, 1 h | Potency, µM (titrated, usually from 57.5 µM), hits mostly inhibitors
Target sequence (Q27686 whole entry, looked up): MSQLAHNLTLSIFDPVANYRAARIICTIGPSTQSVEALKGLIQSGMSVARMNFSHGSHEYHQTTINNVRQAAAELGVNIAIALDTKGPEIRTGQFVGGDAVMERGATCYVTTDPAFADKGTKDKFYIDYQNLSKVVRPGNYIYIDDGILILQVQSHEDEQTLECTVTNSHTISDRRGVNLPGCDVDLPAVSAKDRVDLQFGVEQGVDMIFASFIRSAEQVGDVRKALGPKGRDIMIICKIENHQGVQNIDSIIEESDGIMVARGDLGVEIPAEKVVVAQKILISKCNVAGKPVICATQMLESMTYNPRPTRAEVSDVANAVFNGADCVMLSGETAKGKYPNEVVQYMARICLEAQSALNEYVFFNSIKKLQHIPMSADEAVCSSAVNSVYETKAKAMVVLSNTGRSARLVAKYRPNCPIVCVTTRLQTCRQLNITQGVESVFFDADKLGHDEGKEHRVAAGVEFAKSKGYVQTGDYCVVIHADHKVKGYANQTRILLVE
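Purified LmPK (0.1 nM) converted ADP (0.1 mM) to ATP with PEP (0.5 mM) in imidazole buffer pH 7.2 with KCl and MgCl2, 1 h at room temperature. ATP was read by Kinase-Glo luminescence; data normalized to uninhibited and no-enzyme controls.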
Shiga inhibitor = A qHTS for Small Molecule Inhibitors of Shiga Toxin; inhibition, % at 38.7 µM; Vero cells, Shiga toxin protein synthesis inhibition reporter; 290,000 tested, 9.2% active; AID 2315, 2010; in the data active = inhibition mostly above about 28%, no sharp cut-off; inactive = mostly below about 43%
Cycloheximide cs = Cycloheximide Counterscreen for Small Molecule Inhibitors of Shiga Toxin; AID 2314, 2010; max response, %; 300,000 tested, 12% active; cell reporter, cycloheximide protein synthesis inhibition counterscreen; in the data active = max response mostly above about 13%, no sharp cut-off; inactive = mostly below about 14%; note: read at 38.3 µM for the half of the compounds with a filed dose
Pf growth 48h = Primary qHTS for delayed death inhibitors of the malarial parasite plastid, 48 hour incubation; Potency, µM (titrated, usually from 28.7 µM), most hits filed as inhibitors; 310,000 tested, 5.9% active; P. falciparum luciferase growth in erythrocytes, 48 h; AID 504832, 2011
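First compound was added to culture medium, then infected red cells at 0.1% parasitemia and 2% hematocrit (final). After incubation at 37 C under 5% CO2, luciferase detection reagent was dispensed and light output recorded.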
Pf growth 96h = Primary qHTS for delayed death inhibitors of the malarial parasite plastid, 96 hour incubation. P. falciparum luciferase reporter growth, 96 h. AID 504834, 2011. 320,000 tested, 6.9% active. Potency, µM (series often up to 28.7 µM), hits mostly inhibitors
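96 h incubation, 37 C, 5% CO2, of luciferase-reporter P. falciparum-infected RBCs (2% hematocrit, 0.05% parasitemia final) with test compounds; endpoint luminescence.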
Hits are given with their value; – = inactive; ? = inconclusive; · = no result given; [ ] = another dose, or the depositor's remark. Unless noted, calls come from the whole dose curve; as a rule, active = well fitted inhibition curve with a large enough effect; inconclusive = small, poorly fitted or top-dose-only effect, or another doubt; inactive = no such curve, though single readings can be large or run the other way.

SMILES | LmPK inhibitor | Shiga inhibitor | Cycloheximide cs | Pf growth 48h | Pf growth 96h
O=C(CN1C(=O)CSc2ccc(S(=O)(=O)N3CCOCC3)cc21)NCc1ccc(F)cc1 | – | – | – | – | –
CCCOc1ccc(CNC(=O)CCC(=O)n2ncc3cc(C)ccc32)cc1 | – | – | – | – | –
Cc1ccc(S(=O)(=O)c2cc(C)cc(S(=O)(=O)Nc3ccc(C(=O)O)cc3)c2C)cc1 | – | – | – | – | –
CCCN(C(=O)c1c(CC)noc1C)c1c(N)n(Cc2ccccc2)c(=O)[nH]c1=O | · | · | · | – | –
CCOc1ccc2nc3c(cc2c1)CN(CCCO)C(=NCCOC)S3 | – | – | – | – | ?
C/C(N)=C(/C#N)C(=O)CSc1nc2ccccc2[nH]1 | – | 67 | 35 | – | ·
O=C(Nc1ccc(F)cc1)c1ccc(C(=O)N2CCCC(O)C2)cc1 (centres undefined) | · | · | · | – | –
CCN(CC)CCCN1C=C2C(=O)C(C)(OC(=O)c3cccs3)C(=O)C=C2C=C1CCCC(=O)OC (centres undefined) | –[11.5 µM] | · | · | · | ·
COc1ccc2oc(=N)c(C(=O)Nc3ccccc3)cc2c1 | – | 85 | 39 | – | ·
COc1ccc2cc(C(=O)N/N=C/c3sc4ccccc4c3O)ccc2c1 | – | 111 | 52 | ? | –
Cc1ccc(C(C)C)c(OCC(=O)NCC(c2cccs2)N2CCOCC2)c1 (centres undefined) | · | · | · | 13µM | 10µM
O=c1[nH]c(/C=C\c2ccccc2F)nc(O)c1[N+](=O)[O-] | – | · | – | – | 13.1µM
Clc1ccc(OCc2cn3cccnc3n2)c2ncccc12 | – | 101 | 35 | – | –
Cn1c(=O)n(C)c2cc(N3CCCC3)c(NC(=O)c3cccc(F)c3)cc21 | – | – | – | – | ?
COCCN(C(=O)CSc1nnc(-c2cccs2)n1N)c1c(N)n(Cc2ccccc2)c(=O)[nH]c1=O | – | – | – | – | –
CN(C)CCNc1nc2sc3c(c2c(=O)n1-c1ccccc1)CCCCC3 | – | – | – | – | –
O=C(c1ccc2ccccc2c1)N1CCCC1 | – | – | – | – | –
CCOc1ccc(OCC)c(NC(=O)CCS(=O)(=O)c2ccc(Br)s2)c1 | – | – | 15 | ? | ·
CC(=O)Nc1ccc(S(=O)(=O)Nc2ccc(S(=O)(=O)Nc3nc(C)cc(C)n3)cc2)cc1 | – | – | – | – | –
Cc1cc(C)c(NC(=O)CSc2nncn2-c2cccnc2)c(C)c1 | – | – | – | – | 12µM
COc1ccc(OC)c(NS(=O)(=O)c2cccc3cccnc23)c1 | – | – | – | – | –
O=C(CCS(=O)(=O)c1ccccc1)NC1CCCCC1 | – | 90.4 | 59.4 | – | ?
Cc1cccc(Cn2cc(/C=C/[N+](=O)[O-])c3ccccc32)c1 | – | – | – | 3.7µM | –
COc1ccc(/C=N/n2cncn2)cc1Cn1nc(C)c([N+](=O)[O-])c1C | – | – | – | – | –
CCC1=C(OC(=O)N(CC)CC)N2C(=O)OC(=NCCc3c[nH]c4ccccc34)[C@]2(Cc2ccccc2)[C@H]2C1=CC[C@H]1C(=O)N(CC(=O)OC)C(=O)[C@H]12 | – | – | – | 5.22µM | 13.1µM
SMILES | LmPK inhibitor | Shiga inhibitor | Cycloheximide cs | Pf growth 48h | Pf growth 96h
CCCOC1CCCN(C(=O)CCc2nnc(-c3ccc4c(c3)OCO4)o2)C1 (centres undefined) | – | 117 | 46 | – | 13µM
CCC(=O)Nc1ccccc1 | – | – | – | – | –
C[C@@H]1C[C@H]2[C@@H]3C[C@H](F)C4=CC(=O)C=C[C@]4(C)[C@@]3(Cl)[C@@H](O)C[C@]2(C)[C@H]1C(=O)COC(=O)C(C)(C)C | · | · | · | 1µM | –
CC(C)CNS(=O)(=O)c1ccc(CCC(=O)NCc2ccncc2)cc1 | – | – | – | – | –
Cc1ccc(CN2CCN(C/C(Cl)=C/c3ccccc3)CC2CCO)o1 (centres undefined) | – | – | – | – | –
Cc1ccc(-c2nn(-c3ccccc3)cc2/C=N/NC(=O)c2ccc(Br)o2)cc1 | – | 35.9 | 24.1 | ? | ?
COc1ccc(CN2CCNC(=O)C2CC(=O)N(C)CCC2CCOCC2)c(OC)c1 (centres undefined) | – | – | – | – | ?
Cc1cc(C(=O)OCC(=O)Nc2ccc(F)cc2F)c(C)o1 | – | – | 16.6 | ? | –
CCCCNC(=O)C1CCN(Cc2ccc(OCc3ccccc3)c(OC)c2)CC1 | – | 44 | 42 | – | –
CCOC(=O)C1CCN(C(=O)C2(NC(=O)Nc3ccccc3C)CCCCC2)CC1 | – | – | – | – | –
O=S1(=O)CC(O)C(N=Nc2c(O)n(Cc3ccccc3)c3ccccc23)C1 (centres undefined) | – | – | – | – | –
CN1CCN(C(=O)C2CC(c3c(F)cccc3Cl)=NO2)CC1 (centres undefined) | – | – | 10.2 | – | ·
COc1cccc(OCc2nc(-c3cccc([N+](=O)[O-])c3)no2)c1 | – | – | 25 | – | –
CC(C)C(=O)Nc1nc2cc3c(cc2s1)OCCO3 | – | 93 | 55 | – | –
CCOc1ncccc1C(=O)NCc1ccc(OC)c(OC)c1 | – | – | – | – | –
Cc1ccc(S(=O)(=O)c2c(N)n(Cc3ccco3)c3nc4ccccc4nc23)cc1 | – | – | – | ? | 10µM
Cc1ccc2nc(-c3ccccc3)cc(C(=O)N3CCN(S(=O)(=O)c4c(C)noc4C)CC3)c2c1 | · | · | · | 11.7µM | 10.4µM
COc1cc(S(=O)(=O)N(Cc2ccc(C)cc2)C2CCCCC2)ccc1-n1cnnn1 | – | – | – | 5.9µM | ·
CCOC1(C)OCC(=O)[C@]2(CCC3C4CCC5=CC(=O)C=CC5(C)C4C(=O)CC32C)O1 (some centres undefined) | – | – | – | 10µM | ?
Cc1ccc(NCC(=O)N/N=C\c2cccc(O)c2)cc1 | – | – | 18 | – | –
COc1ccc(N(CC(=O)N/N=C/c2ccco2)S(=O)(=O)c2ccccc2)cc1Cl | – | – | – | – | ?
COc1ccc(N2CCN(CCNC(=O)c3c(C)cc(=O)oc3C)CC2)cc1 | – | – | – | 12µM | ?

Assay outcomes: PubChem BioAssay, National Center for Advancing Translational Sciences (NCATS)
